UGM FP inh – blocks M. tuberculosis UGM enzyme; AID 504406; hit rate 0.06% among 320,000; inhibition, % at 10 µM; purified UGM, fluorescence polarization probe displacement; in the data active = inhibition above about 10%, passing the limit was not always enough; inconclusive = no clear call, values can overlap the other calls
GDH-TPI counter-1 – inhibits GDH-TPI coupling enzymes, artifact for Mtb FBA screen. hit rate 1.2% among 360,000. inhibition, % at 4.8 µM. GDH-TPI coupled enzyme counterscreen, NADH absorbance. AID 588335; in the data active = inhibition above about 30%
Mtb betalactam – beta-lactam sensitization of Mtb H37Rv. M. tuberculosis H37Rv growth with meropenem, percent inhibition. inhibition, % at 25 µM. hit rate 0.27% among 330,000. AID 434955; call rule not given here;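 note: growth measured after seven days incubation then overnight dye step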
Rv3671c protease – Rv3671c (M. tuberculosis) protease inhibition | inhibition, % at 5.96 µM | hit rate 0.048% among 320,000 | P9WHR9 | AID 2606; in the data active = inhibition above about 38%;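 note: extracellular domain of Rv3671c used as enzyme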
RecA intein inh – inhibitors of M. tuberculosis RecA intein splicing; hit rate 0.75% among 290,000; cell-free RecA intein splicing, fluorescence; P9WHJ3; inhibition, % (concentration not given with the values); in the data active = inhibition above about 30%; inconclusive = no clear call, values can overlap the other calls
Target sequence (P9WHJ3 whole entry, looked up): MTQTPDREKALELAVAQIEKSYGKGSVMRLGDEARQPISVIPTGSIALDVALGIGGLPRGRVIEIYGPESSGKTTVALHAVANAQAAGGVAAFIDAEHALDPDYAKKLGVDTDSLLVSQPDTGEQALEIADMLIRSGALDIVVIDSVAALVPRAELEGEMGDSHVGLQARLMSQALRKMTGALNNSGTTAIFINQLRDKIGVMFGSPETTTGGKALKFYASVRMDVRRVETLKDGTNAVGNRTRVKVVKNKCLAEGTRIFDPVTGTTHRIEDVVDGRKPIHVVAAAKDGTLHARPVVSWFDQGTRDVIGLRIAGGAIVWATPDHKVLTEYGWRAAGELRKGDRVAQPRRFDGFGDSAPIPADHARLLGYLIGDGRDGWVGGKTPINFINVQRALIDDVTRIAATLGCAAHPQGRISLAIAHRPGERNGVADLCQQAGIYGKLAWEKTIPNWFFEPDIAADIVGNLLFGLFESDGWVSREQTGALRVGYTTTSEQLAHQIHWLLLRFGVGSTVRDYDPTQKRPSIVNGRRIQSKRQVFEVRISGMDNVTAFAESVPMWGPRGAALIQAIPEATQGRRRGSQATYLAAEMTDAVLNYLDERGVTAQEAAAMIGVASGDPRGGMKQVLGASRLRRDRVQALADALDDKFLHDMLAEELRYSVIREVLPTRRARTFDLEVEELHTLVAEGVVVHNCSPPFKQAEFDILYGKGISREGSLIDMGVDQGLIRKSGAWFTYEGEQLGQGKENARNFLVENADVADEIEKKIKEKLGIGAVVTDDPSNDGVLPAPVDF
FBA Mtb inh – Mtb fructose-bisphosphate aldolase inhibition; hit rate 2.3% among 360,000; purified M. tuberculosis FBA, fluorescence read-out; AID 588726; P9WQA3; inhibition, % at 1 µM
Mtb FBA confirm – Mtb FBA inhibition, confirmed; shares compounds with FBA Mtb inh; purified M. tuberculosis FBA, fluorescence read-out; inhibition, % at 1 µM; hit rate 78% among 5,600
GDH-TPI counter-2 – counter-screen for M. tuberculosis FBA inhibitors: GDH-TPI coupled enzyme inhibition | shares compounds with FBA Mtb inh | GDH-TPI coupled enzyme counterscreen, fluorescence | inhibition, % at 1 µM | hit rate 81% among 5,600 | AID 652141; in the data active = inhibition above about 10%
GDH-TPI DR – counter-screen for M. tuberculosis FBA inhibitors: GDH-TPI dose response; shares compounds with FBA Mtb inh; GDH-TPI coupled enzyme assay, fluorescence, artifact counterscreen; IC50, µM; hit rate 79% among 170; AID 652145; call rule not given here
Large screens that a line does not name were inactive (follow-up assays come after a bar, where shown). Most compounds without a hit are left out; they make up all but 4% or so of the library. Cut-off read from the data, not from the text of the source, unless noted: active = inhibition above about 27%; inactive = the rest.

O=C(Nc1ccccc1C(=O)O)c1ccc(CN2C(=O)c3ccccc3C2=O)cc1	none (no result: RecA intein inh)
CC(C)(C)Nc1c2ccccc2nc2ccccc12	FBA Mtb inh 42 | Mtb FBA confirm 94 | GDH-TPI counter-2 71
Cc1ccc(F)c(S(=O)(=O)NC(=O)C2(C)CCN2C(=O)c2ccccc2)c1 (configuration not stated)	none (no result: UGM FP inh, Mtb betalactam, Rv3671c protease, RecA intein inh)
Clc1cccc(Cl)c1/C=N/Nc1c(Cl)cncc1Cl	none
CSc1cccc(NC(=O)CSc2ncccc2C(=O)Oc2cccc([N+](=O)[O-])c2)c1	none
Nc1ccc(C#Cc2c(-c3ccsc3)oc3ccc(N4CCOCC4)cc23)cc1	FBA Mtb inh 41 | Mtb FBA confirm 102 | GDH-TPI counter-2 75
CCC1(c2ccccc2)NC(=O)N(CC(=O)NNC(=O)COc2ccc(Cl)cc2C)C1=O (configuration not stated)	none (no result: RecA intein inh)
COCCCNC(=O)Cn1cnc2sc(C)c(S(=O)(=O)N3CCN(c4ncccn4)CC3)c2c1=O	FBA Mtb inh 27.2 | Mtb FBA confirm active | GDH-TPI counter-2 active
COCOCCn1cc(CN2CCS(=O)(=O)N(Cc3ccc(-c4cccc(N(C)C)c4)cc3)C(C(C)C)C2=O)nn1 (configuration not stated)	none (no result: UGM FP inh, Mtb betalactam, Rv3671c protease, RecA intein inh)
CN(CCO)C(=O)C1CCN(c2ncc(C(F)(F)F)cc2Cl)CC1	FBA Mtb inh 40.6 | Mtb FBA confirm 79.5 | GDH-TPI counter-2 62.5
COc1ccc2cc3cc(C(=O)N4CCN(Cc5ccc6c(c5)OCO6)CC4)oc3nc2c1	GDH-TPI counter-1 46, FBA Mtb inh 59 | Mtb FBA confirm active | GDH-TPI counter-2 active
CC(C)C(=O)Nc1ccc2c(c1)C(=O)NC2=O	FBA Mtb inh 46.1 | Mtb FBA confirm inactive | GDH-TPI counter-2 13.1
S=C(Nc1ccccc1Cl)N(Cc1ccccc1)Cc1ccccn1	none
CCc1ccc(-c2cc(C)no2)cc1S(=O)(=O)Nc1ccc(C)cn1	FBA Mtb inh 30.6 | Mtb FBA confirm inactive | GDH-TPI counter-2 inactive
COc1ccc(C(=O)n2nnc3ccccc32)cc1OC	none (no result: RecA intein inh)
COc1ccccc1-c1nnc(Nc2nc3c(OC)cccc3s2)o1	GDH-TPI counter-1 43, FBA Mtb inh 33 | Mtb FBA confirm 40 | GDH-TPI counter-2 41
COc1ccc(CN2CCOCC2)cc1	none
NC(=O)COC(=O)C1c2ccccc2Oc2ccccc21	none
COC(OC)c1ccc(C#N)c(=O)[nH]1	FBA Mtb inh 58 | Mtb FBA confirm inactive | GDH-TPI counter-2 inactive
O=C(COC(=O)c1cccs1)NCCN1C(=O)CSC1=O	none
COCCCn1c(N)c(C(=O)Nc2sc3c(c2C(=O)OC)CCCC3)c2nc3ccccc3nc21	none
COc1ccc(/C=C2\CCn3c2nc2cc(C(=O)O)ccc2c3=O)cc1OC	none
CC(C)(C)CC(C)(C)Nc1c(-c2ccc(O)cc2)nc2cnccn12	FBA Mtb inh 59 | Mtb FBA confirm active | GDH-TPI counter-2 active
Cc1cc(=O)n2[nH]c(C(F)(F)F)c(-c3ccccc3)c2n1	FBA Mtb inh 64.0 | Mtb FBA confirm 165.0 | GDH-TPI counter-2 135.3
CC1(C(=O)Nc2cccc(Oc3ccccc3)c2)Cc2c(-c3ccc4c(c3)OCO4)ccnc2O1 (configuration not stated)	none (no result: UGM FP inh, Mtb betalactam, Rv3671c protease, RecA intein inh)
N#C/C(=C\c1c(Oc2ccccc2F)nc2ccccn2c1=O)C(=O)NC1CCS(=O)(=O)C1 (configuration not stated)	FBA Mtb inh 27.8 | Mtb FBA confirm 105.5 | GDH-TPI counter-2 84.3
CCN(CC)C1CCN(C(=O)c2cc(COc3ccc(-n4cncn4)cc3)on2)C1 (configuration not stated)	none
COc1cccc(CNC(=S)Nc2ccc3c(c2)c(=O)n(C)n3Cc2ccccc2)c1	FBA Mtb inh 56 (no result: UGM FP inh, Mtb betalactam, Rv3671c protease, RecA intein inh) | Mtb FBA confirm 68 | GDH-TPI counter-2 44
CC(C)N1CCN(C2CSCCSC2)CC1CCO (configuration not stated)	FBA Mtb inh 52 | Mtb FBA confirm active | GDH-TPI counter-2 active
COc1ccc(C2C(C#N)=C(C)NC3=C2C(=O)CC(C)(C)C3)cc1 (configuration not stated)	none
COc1ccc(-n2c(N)c(C(=O)NCc3ccco3)c3nc4ccccc4nc32)cc1	GDH-TPI counter-1 32, FBA Mtb inh 98 | Mtb FBA confirm 44 | GDH-TPI counter-2 41
CC(=O)N1CCc2cc(S(=O)(=O)NCCC(=O)N3CCN(c4ccccn4)CC3)ccc21	FBA Mtb inh 53.8 | Mtb FBA confirm 67.4 | GDH-TPI counter-2 49.5
C[C@H](CO)N1C[C@H](C)[C@@H](CN(C)Cc2ccccc2)Oc2ccc(NC(=O)CCCCCC(=O)Nc3ccccc3N)cc2C1=O	none (no result: RecA intein inh)
COc1cc(OC)cc(-c2c(-c3cccs3)c3cc(-c4ccc(OCc5ccccc5)cc4)ccc3n2C)c1	none (no result: RecA intein inh)
CCCc1ccc(C(O)c2ncc(-c3ccccc3F)[nH]2)cc1 (configuration not stated)	none (no result: UGM FP inh, Mtb betalactam, Rv3671c protease, RecA intein inh)
Cc1c(C)c2ccc(OCC(=O)NC(Cc3ccc(Cl)cc3)C(=O)O)cc2oc1=O (configuration not stated)	FBA Mtb inh 95.5 | Mtb FBA confirm 116.4 | GDH-TPI counter-2 78.8
O=c1c2c(-c3ccccc3)csc2nc2c3ccccc3c(NCCN3CCOCC3)nn12	FBA Mtb inh 29 (no result: UGM FP inh, Mtb betalactam, Rv3671c protease) | Mtb FBA confirm 94 | GDH-TPI counter-2 66
O=C(CCc1nc2ccccc2s1)N1CCN(c2ccccc2)CC1	none
COc1cc2[nH]c(=O)c(C(=O)NCCCN3CCOCC3)c(O)c2cc1OC	FBA Mtb inh 39 | Mtb FBA confirm 29 | GDH-TPI counter-2 18
CC(=O)c1cccc(NC(=O)c2cccc3c(-c4cccnc4)coc23)c1	none (no result: UGM FP inh, Mtb betalactam, Rv3671c protease, RecA intein inh)
Cc1cccc(C(=O)Nc2cccc(C(=O)N/N=C/c3ccccn3)c2)c1	FBA Mtb inh 48.1 | Mtb FBA confirm inactive | GDH-TPI counter-2 inactive
COC(=O)c1ccc2nc(C)cc(Nc3ccc(N(C)C)cc3)c2c1	none
CC(C)=CC(=O)O[C@@H]1Cc2c(ccc3ccc(=O)oc23)OC1(C)C	FBA Mtb inh 32.5 (no result: RecA intein inh) | Mtb FBA confirm 34.6 | GDH-TPI counter-2 25.7
COc1cc2sc(-c3ccc(S(C)(=O)=O)cc3)c(C#CCO)c2cc1OC	FBA Mtb inh 54 (no result: RecA intein inh) | Mtb FBA confirm 112 | GDH-TPI counter-2 87
CC(C)C[C@@H](CO)N1CCN(Cc2cccnc2)CCC1=O	none
COc1cc(OC)c(Cl)cc1N	FBA Mtb inh 45 | Mtb FBA confirm 67 | GDH-TPI counter-2 51
COc1ccc2oc(C(=O)OCC(=O)N3C(C)CCCC3C)c(C)c2c1 (configuration not stated)	Mtb betalactam inconclusive, FBA Mtb inh 40 | Mtb FBA confirm 41 | GDH-TPI counter-2 45
CC1(C)Oc2ccc3ccc(=O)oc3c2[C@@H](O)[C@@H]1O	FBA Mtb inh 59.1 (no result: RecA intein inh) | Mtb FBA confirm 37.6 | GDH-TPI counter-2 27.3
